Experimental findings from PubChem BioAssay (NCI) are described below.

About 79,000 compounds went through this panel and 15% of them were active in at least one assay; those are over-represented in the sample as a whole. Unmarked numbers belong to inactive results. Activity calls are given as the source filed them. Cut-off read from the data, not from the text of the source: active = growth inhibition above about 70%; inactive = the rest.

The first assay can be described thus: NCI Yeast Anticancer Drug Screen. Data for the CLN2oe strain (AID 163).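 Note: 0% = growth of vehicle-only control cultures.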 The conditions noted are these: S. cerevisiae CLN2oe strain, at 3.7 µM, active compounds read high. Put shortly: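 Cells of an engineered yeast line with disturbed cell-cycle regulation are treated with compound. Inhibition of growth is then calculated relative to the vehicle-treated reference.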
For `CC[C@@]1(O)C(=O)OCc2c1cc1n(c2=O)Cc2cc3c(N)cccc3nc2-1`, the growth inhibition was 23%.

As to `CN(C)c1ccc(Sc2ccc3nc(N)nc(N)c3c2)cc1`, the growth inhibition is 8%.

Turning to `CC(=O)OCCOCNC(=S)N/N=C(\C)c1cnccn1`, the growth inhibition was 2%.

In the case of `COc1ccc(C2c3cc4c(cc3OC(C)(O)C2C)OCO4)c(OC)c1` (stereo not given), the growth inhibition is -12%.

In the case of `COc1ccc(Br)c(C(=O)Sc2nnnn2-c2cccc(Cl)c2)c1`, the growth inhibition is 3%.

With `COc1ccc(-c2cn(-c3ccc(I)cc3)c3ncnc(N)c23)cc1`, the growth inhibition was -8%.

As for `COc1cc(/C=C2\CCc3ccccc3C2=O)cc(OC)c1OC`, the growth inhibition was -2%.

Take `CC(C)/C(Cl)=N\OC(=O)Nc1cccc(Cl)c1`: the growth inhibition was -3%.

Regarding `CC1(C)[C@@H]2CC[C@]1(C)[C@H](OC(=O)CSC#N)C2`, the growth inhibition was -1%.

As for `COc1ccc(/C(C)=N/OC(=O)c2c(-c3ccccc3Cl)noc2C)cc1CN1CCOCC1`, the growth inhibition was -7%.

On to `C=CC(C)(O)CCC1C(=C)C(O)CC2C(C)(C)CCCC12C` (stereo not given), for which the growth inhibition is -34%.

On to `S=C(Nc1ccc(Cl)c(Cl)c1)SCc1ccc2c(c1)OCO2`, for which the growth inhibition was -13%.

Regarding `COc1cc(C2C3=C(COC3=O)Oc3cc4c(cc32)OCO4)ccc1O` (stereo not given), the growth inhibition is 8%.

As to `S=C(Nc1ccc(Cl)cc1)SC1CCCCC1`, the growth inhibition was -7%.

On to `c1ccc(-c2nc3cccnc3s2)cc1`, for which the growth inhibition was -1%.

On to `O=[N+]([O-])c1cc(CCl)ccc1CCl`, for which the growth inhibition is 15%.

With `COc1ccc(/C=C2\SC(=S)N(/C=C/c3nc4ccccc4[nH]c3=O)C2=O)cc1OC`, the growth inhibition is -11%.

For `C#CCCCc1ccccc1`, the growth inhibition is -5%.

Regarding `CC(=O)Cc1ccc[cH-]1.[Fe+2].c1cc[cH-]c1`, the growth inhibition is 5%.

Consider `FC(F)(F)c1cc(NC(=S)N2c3ccccc3-n3cccc3C2c2cccnc2)cc(C(F)(F)F)c1` (stereo not given), for which the growth inhibition is -2%.

Turning to `CC(C)(CN1CCCCC1)C(=O)CC(SCCS(=O)(=O)O)c1ccc(Br)cc1` (stereo not given), the growth inhibition is 4%.

For `C[Si](C)(C)CNC(=O)OCc1ccccc1`, the growth inhibition was -3%.

On to `Oc1cccc2c(Cl)ccnc12`, for which the growth inhibition was 96% (active).

Take `O=C1C=CC(=C(c2ccccc2)c2ccccc2)c2ccccc21`: the growth inhibition was -3%.

Consider `S=C(S)NN1CCOCC1`, for which the growth inhibition is 31%.

The assay is the same for the next values; noted with them: S. cerevisiae CLN2oe strain, at 11.0 µM, active compounds read high.
In the case of `CC[C@@]1(O)C(=O)OCc2c1cc1n(c2=O)Cc2cc3c(N)cccc3nc2-1`, the growth inhibition was 25%.

`CN(C)c1ccc(Sc2ccc3nc(N)nc(N)c3c2)cc1`: the growth inhibition was 17%.

In the case of `CC(=O)OCCOCNC(=S)N/N=C(\C)c1cnccn1`, the growth inhibition was 12%.

Turning to `COc1ccc(C2c3cc4c(cc3OC(C)(O)C2C)OCO4)c(OC)c1` (stereo not given), the growth inhibition is -2%.

Regarding `COc1ccc(Br)c(C(=O)Sc2nnnn2-c2cccc(Cl)c2)c1`, the growth inhibition was 3%.

As for `COc1ccc(-c2cn(-c3ccc(I)cc3)c3ncnc(N)c23)cc1`, the growth inhibition is -2%.

`COc1cc(/C=C2\CCc3ccccc3C2=O)cc(OC)c1OC`: the growth inhibition is 2%.

Regarding `CC(C)/C(Cl)=N\OC(=O)Nc1cccc(Cl)c1`, the growth inhibition is -6%.

On to `CC1(C)[C@@H]2CC[C@]1(C)[C@H](OC(=O)CSC#N)C2`, for which the growth inhibition was 1%.

Take `COc1ccc(/C(C)=N/OC(=O)c2c(-c3ccccc3Cl)noc2C)cc1CN1CCOCC1`: the growth inhibition is 8%.

Consider `C=CC(C)(O)CCC1C(=C)C(O)CC2C(C)(C)CCCC12C` (stereo not given), for which the growth inhibition is -8%.

Take `S=C(Nc1ccc(Cl)c(Cl)c1)SCc1ccc2c(c1)OCO2`: the growth inhibition is 99% (active).

For `COc1cc(C2C3=C(COC3=O)Oc3cc4c(cc32)OCO4)ccc1O` (stereo not given), the growth inhibition is -1%.

With `S=C(Nc1ccc(Cl)cc1)SC1CCCCC1`, the growth inhibition is 43%.

`c1ccc(-c2nc3cccnc3s2)cc1`: the growth inhibition is 0%.

Take `O=[N+]([O-])c1cc(CCl)ccc1CCl`: the growth inhibition is 48%.

On to `COc1ccc(/C=C2\SC(=S)N(/C=C/c3nc4ccccc4[nH]c3=O)C2=O)cc1OC`, for which the growth inhibition was 7%.

`C#CCCCc1ccccc1`: the growth inhibition is 4%.

Regarding `CC(=O)Cc1ccc[cH-]1.[Fe+2].c1cc[cH-]c1`, the growth inhibition is 17%.

Regarding `FC(F)(F)c1cc(NC(=S)N2c3ccccc3-n3cccc3C2c2cccnc2)cc(C(F)(F)F)c1` (stereo not given), the growth inhibition was 2%.

Consider `CC(C)(CN1CCCCC1)C(=O)CC(SCCS(=O)(=O)O)c1ccc(Br)cc1` (stereo not given), for which the growth inhibition is 13%.

With `C[Si](C)(C)CNC(=O)OCc1ccccc1`, the growth inhibition is 7%.

With `Oc1cccc2c(Cl)ccnc12`, the growth inhibition is 97% (active).

Take `O=C1C=CC(=C(c2ccccc2)c2ccccc2)c2ccccc21`: the growth inhibition was -9%.

Turning to `S=C(S)NN1CCOCC1`, the growth inhibition was 29%.

The assay is the same for the next values; noted with them: S. cerevisiae CLN2oe strain, at 33.0 µM, active compounds read high.
On to `CC[C@@]1(O)C(=O)OCc2c1cc1n(c2=O)Cc2cc3c(N)cccc3nc2-1`, for which the growth inhibition is 22%.

For `CN(C)c1ccc(Sc2ccc3nc(N)nc(N)c3c2)cc1`, the growth inhibition was -11%.

On to `CC(=O)OCCOCNC(=S)N/N=C(\C)c1cnccn1`, for which the growth inhibition was 21%.

Turning to `COc1ccc(C2c3cc4c(cc3OC(C)(O)C2C)OCO4)c(OC)c1` (stereo not given), the growth inhibition was 4%.

On to `COc1ccc(Br)c(C(=O)Sc2nnnn2-c2cccc(Cl)c2)c1`, for which the growth inhibition was 5%.

Consider `COc1ccc(-c2cn(-c3ccc(I)cc3)c3ncnc(N)c23)cc1`, for which the growth inhibition was 9%.

Turning to `COc1cc(/C=C2\CCc3ccccc3C2=O)cc(OC)c1OC`, the growth inhibition was 15%.

As to `CC(C)/C(Cl)=N\OC(=O)Nc1cccc(Cl)c1`, the growth inhibition is -3%.

As for `CC1(C)[C@@H]2CC[C@]1(C)[C@H](OC(=O)CSC#N)C2`, the growth inhibition was 47%.

`COc1ccc(/C(C)=N/OC(=O)c2c(-c3ccccc3Cl)noc2C)cc1CN1CCOCC1`: the growth inhibition is 17%.

As to `C=CC(C)(O)CCC1C(=C)C(O)CC2C(C)(C)CCCC12C` (stereo not given), the growth inhibition was -16%.

For `S=C(Nc1ccc(Cl)c(Cl)c1)SCc1ccc2c(c1)OCO2`, the growth inhibition is 99% (active).

For `COc1cc(C2C3=C(COC3=O)Oc3cc4c(cc32)OCO4)ccc1O` (stereo not given), the growth inhibition was -2%.

Take `S=C(Nc1ccc(Cl)cc1)SC1CCCCC1`: the growth inhibition was 96% (active).

`c1ccc(-c2nc3cccnc3s2)cc1`: the growth inhibition was -5%.

Regarding `O=[N+]([O-])c1cc(CCl)ccc1CCl`, the growth inhibition was 94% (active).

Regarding `COc1ccc(/C=C2\SC(=S)N(/C=C/c3nc4ccccc4[nH]c3=O)C2=O)cc1OC`, the growth inhibition is 59%.

With `C#CCCCc1ccccc1`, the growth inhibition is 2%.

As for `CC(=O)Cc1ccc[cH-]1.[Fe+2].c1cc[cH-]c1`, the growth inhibition was 23%.

As to `FC(F)(F)c1cc(NC(=S)N2c3ccccc3-n3cccc3C2c2cccnc2)cc(C(F)(F)F)c1` (stereo not given), the growth inhibition was -1%.

For `CC(C)(CN1CCCCC1)C(=O)CC(SCCS(=O)(=O)O)c1ccc(Br)cc1` (stereo not given), the growth inhibition is 25%.

For `C[Si](C)(C)CNC(=O)OCc1ccccc1`, the growth inhibition is 4%.

For the compound `Oc1cccc2c(Cl)ccnc12`, the growth inhibition was 93% (active).

In the case of `O=C1C=CC(=C(c2ccccc2)c2ccccc2)c2ccccc21`, the growth inhibition was -8%.

As to `S=C(S)NN1CCOCC1`, the growth inhibition was 27%.
